We go through 40 compounds from PubChem BioAssay (Tox21).

Records with an inconclusive call do not appear. A number with no mark means an inactive call. Active and inactive are the calls of the source. The call rests on the fitted dose curve; in most records, active means well fitted activation curve with a large enough effect in the signal ratio in the repeat runs (not every such curve was filed as active); inconclusive means weak or mixed curves, or effect the other way; inactive means no such curve, though single readings can be large or run the other way; the % refers to the signal ratio.
On the % scale 0 is the no-effect control and ±100 the full control effect.

Chain of Peroxisome proliferator-activated receptor gamma (Homo sapiens) (P37231 whole entry, looked up): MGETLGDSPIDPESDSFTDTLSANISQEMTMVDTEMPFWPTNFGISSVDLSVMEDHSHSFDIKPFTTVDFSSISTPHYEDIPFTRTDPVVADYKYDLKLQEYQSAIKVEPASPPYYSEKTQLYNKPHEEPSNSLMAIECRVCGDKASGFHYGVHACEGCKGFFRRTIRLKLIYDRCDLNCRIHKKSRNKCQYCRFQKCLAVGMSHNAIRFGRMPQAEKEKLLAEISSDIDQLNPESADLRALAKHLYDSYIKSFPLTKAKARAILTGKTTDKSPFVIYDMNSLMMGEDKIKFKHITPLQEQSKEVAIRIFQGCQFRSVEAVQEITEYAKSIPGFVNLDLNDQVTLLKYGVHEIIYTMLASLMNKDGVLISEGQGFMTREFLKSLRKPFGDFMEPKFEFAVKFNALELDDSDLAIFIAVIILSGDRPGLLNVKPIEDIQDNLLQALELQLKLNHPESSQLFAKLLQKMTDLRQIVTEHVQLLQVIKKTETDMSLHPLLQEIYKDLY

This test concerns the target Peroxisome proliferator-activated receptor gamma (Homo sapiens) (UniProt P37231). Put plainly: qHTS assay to identify small molecule agonists of the peroxisome proliferator-activated receptor gamma (PPARg) signaling pathway (AID 743094). Particulars: HEK293H PPARg-UAS-bla, beta-lactamase FRET ratio, 17 h; series mostly up to 57 µM; activation: at the top concentration. The text has this:
U.S. Tox21 Program National Center for Advancing Translational Sciences [NCATS] NIH Chemical Genomics Center [NCGC] U.S. Environmental Protection Agency [EPA] National Institutes of Environmental Health Sciences [NIEHS] National Toxicology Program [NTP] U.S. Food and Drug Administration [FDA] Tox21 Assay Overview: The peroxisome proliferator-activated receptors (PPARs) are lipid-activated transcription factors of the nuclear receptor superfamily with three distinct subtypes namely PPAR alpha, PPAR delta (also called PPAR beta) and PPAR gamma (PPARg). All these subtypes heterodimerize with Retinoid X receptor (RXR) and these heterodimers regulate transcription of various genes. PPAR-gamma receptor (glitazone receptor) is involved in the regulation of glucose and lipid metabolism. To identify the compounds that activate PPAR-gamma signaling, GeneBLAzer PPAR gamma UAS-bla HEK293H cell line (Invitrogen, Carlsbad, CA, USA) containing a beta-lactamase reporter gene under control of the control of an upstream activator sequence (UAS) stably integrated into HEK293H cells was used to screen Tox21 compound library.
Tox21 Assay Protocol Summary: PPARg-bla cells were dispensed at 3000 cells/6uL/well in 1536-well black wall/clear bottom plates using a Multidrop Combi (Thermo Fisher Scientific, Waltham, MA) dispenser. After the assay plates were incubated at 37C and 5% CO2 for 5 h, 23 nL of compounds dissolved in DMSO, positive controls or DMSO only was transferred to the assay plate by a Pintool station (Kalypsys, San Diego, CA). The assay plates were incubated at 37C for 17 h. After 1 uL of LiveBLAzerTM B/G FRET substrate was added using a Bioraptr Flying Reagent Dispenser (FRD) workstation (Beckman Coulter, Indianapolis, IN, USA), the plates were incubated at room temperature for 1 h, and fluorescence intensity was measured by an Envision plate reader (PerkinElmer, Shelton, CT).
`CCCCCCCCOC(C)=O`: the “activation” value is -1.06%.

Take `Cc1ccccc1OCC1CO1` (stereo not given): the “activation” value was -2.16% [at 78.9 µM].

On to `C=CCOCC(O)CCl` (stereo not given), for which the “activation” value was -0.744%.

Regarding `CCCCCCCCCCCCCCCC(=O)NCCO`, the “activation” value is -0.119%.

On to `CCN1CN(CC)CN(CC)C1`, for which the “activation” value was -0.287%.

Take `C=C(C)C(=O)OC`: the “activation” value was -0.485%.

As for `CCCCCCCCCCCCC1CO1` (stereo not given), the “activation” value was 0.307%.

In the case of `Cn1c(=O)c2c(ncn2CC2OCCO2)n(C)c1=O`, the “activation” value is 0.291%.

As to `O=c1[nH]c(=O)c2[nH]c(=O)[nH]c2[nH]1`, the result was inactive.

As to `COc1cccc2sc(N)nc12`, the “activation” value was 0.869% [at 78.9 µM].

Take `Cc1nc2ccccc2c(=O)o1`: the “activation” value is -1.72% [at 78.9 µM].

Turning to `CCC(CO)CO`, the “activation” value was 3.1%.

Take `Nc1ccc(S(=O)(=O)NC(=O)c2ccccc2)cc1`: the “activation” value is -1.37% [at 26.2 µM].

With `COC(OC)C(C)c1ccccc1` (stereo not given), the “activation” value is 0.635%.

Turning to `CCCCCC1CCCC(=O)O1` (stereo not given), the “activation” value is -1.28%.

On to `CC(C)SCc1ccco1`, for which the “activation” value was 0.13% [at 26.2 µM].

On to `CO[Si](CCCS)(OC)OC`, for which the “activation” value is -1.73%.

As to `CN[C@@H]1[C@H](O)[C@H](NC)[C@H]2O[C@@]3(O)C(=O)C[C@@H](C)O[C@H]3O[C@@H]2[C@H]1O`, the “activation” value was -1.64% [at 26.2 µM].

Consider `Cc1oc(=O)oc1CN1CCN(c2cc3c(cc2F)c(=O)c(C(=O)O)c2n3C(C)S2)CC1` (stereo not given), for which the “activation” value is -0.394%.

As to `CC1CCC(C(C)(C)S)C(=O)C1` (stereo not given), the “activation” value is -4.48%.

With `OC[C@@H](O)[C@H](O)[C@@H](O)[C@@H](O)CO`, the “activation” value is 0.727%.

On to `CCNC(=O)/C=C/c1cccc(Br)c1`, for which the “activation” value was 1.1%.

Consider `C=CCCCCCCCCCCC`, for which the activation is -4.62% [at 7.08 µM].

As to `CCCCC(CC)COC(=O)c1ccccc1` (stereo not given), the “activation” value was -0.0649%.

Regarding `CCCOCCOCCOCCO`, the “activation” value was -0.156%.

Consider `O=c1[nH]c(=O)c2ccccc2o1`, for which the “activation” value was -0.453%.

In the case of `O=S(=O)(O)CCO`, the “activation” value was 2.52% [at 78.9 µM].

Take `O=C1OC(=O)c2cc(Oc3ccc4c(c3)C(=O)OC4=O)ccc21`: the “activation” value is -1.31%.

As for `NS(=O)(=O)c1cc2c(cc1Cl)NC(CC1CCCC1)NS2(=O)=O` (stereo not given), the “activation” value is -2.46% [at 26.2 µM].

`CCCCCCCCCOCC1CO1` (stereo not given): the “activation” value was -2.21% [at 78.9 µM].

As to `CC(Cl)COP(=O)(OCC(C)Cl)OCC(C)Cl` (stereo not given), the “activation” value was -0.99%.

As for `CCCC(C)CC` (stereo not given), the “activation” value was 0.825%.

With `O=C(O)/C=C/c1ccccc1`, the outcome was inactive.

Take `O=C(O)c1ccccc1C(=O)Nc1ccc(S(=O)(=O)Nc2nccs2)cc1`: the “activation” value was -5.1%.

Take `O=C(O)C(=O)Nc1cccc(-c2nn[nH]n2)c1`: the “activation” value was 0.236%.

Regarding `CCC1COC(=O)O1` (stereo not given), the “activation” value is -3.15%.

Take `C1=C\CC/C=C\CC/1`: the “activation” value is 0.204% [at 78.9 µM].

Turning to `COc1cc([N+](=O)[O-])ccc1N`, the “activation” value was -8.43%.

For `NS(=O)(=O)c1ccccc1OC(F)(F)F`, the “activation” value was -1.5%.

`CCN(Cc1cccc(S(=O)(=O)O)c1)c1ccccc1`: the “activation” value was 7.46%.
